“And” between values parts separate entries of the source, which are not always exact repeats. Equal entries are not always repeated. Records with an inconclusive call do not appear. The source made the active and inactive calls.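 The calls were made as follows, unless noted: active = compounds whose dose series gives a full or clear partial fitted curve of increased nuclear translocation; inconclusive = weak partial curve or effect only at the top dose; inactive = no dose-dependent translocation response.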
Test system: not listed separately
Assay: Stat Signaling Pathway (AID 446; active = well fitted curve in either direction with a large enough effect, not every such curve was filed as active;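 also: ME-180 cervical cancer cells given 40 pM IL-6 alongside compound; SIE-controlled beta-lactamase reporter measured as 460/530 nm FRET emission ratio; % is scaled to controls: 0 for no effect and ±100 for the full control effect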)
Conditions: ME-180 (cervical carcinoma) SIE beta-lactamase reporter, IL-6 stimulated, 5 h; series mostly up to 17.2 µM; activity, negative = inhibition: at the top concentration
In short: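 FRET read-out (405 nm excitation, 460/530 nm emission) of a beta-lactamase reporter under a STAT-inducible element in ME-180 cervical carcinoma cells. Cells with compound receive 40 pM IL-6 for 5 h. Values are normalised to AC90 stimulation and AC90 JAK-inhibitor controls.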
For `CC[C@]1(O)CC2CN(CCc3c([nH]c4ccccc34)[C@@](C(=O)OC)(c3cc4c(cc3OC)N(C=O)[C@H]3[C@@](O)(C(=O)OC)[C@H](OC(C)=O)[C@]5(CC)C=CCN6CC[C@]43[C@@H]65)C2)C1` (some centres undefined), the “activity, negative = inhibition” value was -0.92% (inactive). With `O=C1NC(=O)C(c2cn(-c3ccccc3)nc2-c2ccc(F)cc2)N1` (centres undefined) the “activity, negative = inhibition” value was 0.669% (inactive). For `COc1ccc2c(OC)c3ccoc3nc2c1OC`, the “activity, negative = inhibition” value was 3.12% (inactive). In the case of `Cc1ccccc1CN1C2=NCCN2C(=O)C2=C1CCN(Cc1ccccc1)C2`, the “activity, negative = inhibition” value is reported as 4.57% [at 7.69 µM] (inactive).

Biological target: Glucocorticoid receptor (Homo sapiens) (UniProt P04150)
Sequence (P04150 whole entry, looked up): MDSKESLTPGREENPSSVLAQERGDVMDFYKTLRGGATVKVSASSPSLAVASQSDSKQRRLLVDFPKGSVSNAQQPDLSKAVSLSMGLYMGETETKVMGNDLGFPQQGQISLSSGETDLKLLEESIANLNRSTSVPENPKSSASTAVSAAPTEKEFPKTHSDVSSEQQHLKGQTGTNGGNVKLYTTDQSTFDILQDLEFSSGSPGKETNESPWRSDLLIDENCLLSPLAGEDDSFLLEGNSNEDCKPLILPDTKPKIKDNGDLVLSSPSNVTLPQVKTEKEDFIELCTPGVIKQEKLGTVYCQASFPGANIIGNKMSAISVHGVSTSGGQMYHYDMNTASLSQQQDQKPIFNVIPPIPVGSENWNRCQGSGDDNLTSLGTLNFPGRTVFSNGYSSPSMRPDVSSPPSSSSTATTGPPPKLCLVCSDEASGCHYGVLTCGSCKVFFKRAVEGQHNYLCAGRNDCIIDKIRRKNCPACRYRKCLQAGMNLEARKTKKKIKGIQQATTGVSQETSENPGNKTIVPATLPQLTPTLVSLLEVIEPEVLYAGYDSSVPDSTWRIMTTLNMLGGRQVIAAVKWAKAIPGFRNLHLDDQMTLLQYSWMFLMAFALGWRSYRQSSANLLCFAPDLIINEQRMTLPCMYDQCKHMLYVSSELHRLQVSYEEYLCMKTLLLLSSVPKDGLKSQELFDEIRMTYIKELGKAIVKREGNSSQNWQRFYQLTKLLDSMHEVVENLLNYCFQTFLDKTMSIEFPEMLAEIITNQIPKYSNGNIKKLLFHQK
Assay: GR-GFP Redistribution (AID 450); also: potency is read from the fitted curve at half-maximal effect
Conditions: U2OS GR-GFP nuclear translocation, laser cytometry, 2 h
With `CC[C@]1(O)CC2CN(CCc3c([nH]c4ccccc34)[C@@](C(=O)OC)(c3cc4c(cc3OC)N(C=O)[C@H]3[C@@](O)(C(=O)OC)[C@H](OC(C)=O)[C@]5(CC)C=CCN6CC[C@]43[C@@H]65)C2)C1` (some centres undefined) the Potency was > 20.6 µM (inactive). In the case of `CC(=O)O[C@H]1C(=O)[C@@]2(C)[C@H]([C@H](OC(=O)c3ccccc3)[C@]3(O)C[C@H](OC(=O)[C@H](O)[C@@H](NC(=O)c4ccccc4)c4ccccc4)C(C)=C1C3(C)C)[C@]1(OC(C)=O)CO[C@@H]1C[C@@H]2O`, the Potency is reported as > 46 µM (inactive). With `COc1ccc(C[C@H](N)C(=O)N[C@@H]2[C@H](O)[C@H](n3cnc4c(N(C)C)ncnc43)O[C@@H]2CO)cc1` the Potency was > 20.6 µM (inactive). With `O=C1NC(=O)C(c2cn(-c3ccccc3)nc2-c2ccc(F)cc2)N1` (centres undefined) the Potency was > 20.6 µM (inactive). In the case of `COc1ccc2c(OC)c3ccoc3nc2c1OC`, the Potency is reported as > 20.6 µM (inactive) and > 46 µM (inactive). For `Cc1ccccc1CN1C2=NCCN2C(=O)C2=C1CCN(Cc1ccccc1)C2`, the Potency was > 46 µM (inactive).

Biological target: Glucocorticoid receptor (Homo sapiens) (UniProt P04150)
Assay: GR-EFC Redistribution (AID 451; calls by dose curve; also: potency is read from the fitted curve at half-maximal effect)
Conditions: CHO-K1 GR-EFC translocation, beta-gal luminescence, 2 h
In short: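 CHO-K1 cells expressing nuclear EA and GR-ED fragments of b-gal; compounds titrated up to 46 uM final, 2 h at 37 C. GR nuclear translocation read as complemented b-gal luminescence after 1 h RT detection.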
For `CC(=O)O[C@H]1C(=O)[C@@]2(C)[C@H]([C@H](OC(=O)c3ccccc3)[C@]3(O)C[C@H](OC(=O)[C@H](O)[C@@H](NC(=O)c4ccccc4)c4ccccc4)C(C)=C1C3(C)C)[C@]1(OC(C)=O)CO[C@@H]1C[C@@H]2O`, the Potency was > 46 µM (inactive). With `COc1ccc(C[C@H](N)C(=O)N[C@@H]2[C@H](O)[C@H](n3cnc4c(N(C)C)ncnc43)O[C@@H]2CO)cc1` the Potency was > 20.6 µM (inactive). In the case of `COc1ccc2c(OC)c3ccoc3nc2c1OC`, the Potency is reported as > 20.6 µM (inactive) and > 46 µM (inactive). In the case of `Cc1ccccc1CN1C2=NCCN2C(=O)C2=C1CCN(Cc1ccccc1)C2`, the Potency is reported as > 9.22 µM (inactive).
